Assay results reported in PubChem BioAssay AID1159580 (chemical genetic matrix, 2015).
The whole screen tested about 5,500 compounds, of which about 2,000 (36%) were called active. Inconclusive results (about 18%) are left out. Rule as the data show it: active = normalized growth mostly below about 0.91 (no sharp cut-off); inconclusive = no clear call, values can overlap the other calls; inactive = mostly above about 0.92. The list shows a part of the results.

Assay: chemical genetic growth profiling, strain panel (AID 1159580);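 also: tested at 20 µM; growth read once vehicle control cultures reached saturation at 30 °C; 1 = growth at the plate median or of vehicle wells; lower values mean less growth of the strain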
Details: S. cerevisiae deletion strains, growth OD
[1] = locus YJR075W, strain HOC1, stronger effect = lower value
[2] = locus YMR263W, strain SAP30, stronger effect = lower value
[3] = locus YNL153C, strain GIM3, stronger effect = lower value

Measured: normalized growth

NC(N)=NN=Cc1c(Cl)cccc1Cl
inactive: locus YAL040C, strain CLN3, stronger effect = lower value 0.994 | locus YCL061C, strain MRC1 (second series), stronger effect = lower value 0.999 | locus YDR363W, strain ESC2, stronger effect = lower value 1.01 | locus YER002W, strain NOP16, stronger effect = lower value 1.01 | [1] 1.01 | [2] 1 | locus YMR307W, strain GAS1, stronger effect = lower value 1.01 | [3] 0.999 | locus YNL175C, strain NOP13, stronger effect = lower value 1.02 | locus YNL197C, strain WHI3, stronger effect = lower value 1 | locus YNL224C, strain SQS1, stronger effect = lower value 1.01 | locus YOR083W, strain WHI5 (second series), stronger effect = lower value 1.01

CS/C(N)=N\N=C/c1c(F)cccc1Cl
inactive: locus YAL013W, strain DEP1, stronger effect = lower value 0.998 | locus YBR229C, strain ROT2, stronger effect = lower value 0.992 | locus YCL061C, strain MRC1, stronger effect = lower value 0.996 | locus YDL101C, strain DUN1, stronger effect = lower value 1 | locus YDR150W, strain NUM1, stronger effect = lower value 0.995 | locus YEL061C, strain CIN8, stronger effect = lower value 1 | locus YGR078C, strain PAC10, stronger effect = lower value 1.01 | locus YHR030C, strain SLT2, stronger effect = lower value 0.988 | locus YHR087W, strain rtc3, stronger effect = lower value 0.979 | locus YJL187C, strain SWE1, stronger effect = lower value 0.986 | locus YJR043C, strain POL32, stronger effect = lower value 0.992 | [1] 0.991 | locus YLR039C, strain RIC1, stronger effect = lower value 1.1 | locus YLR058C, strain SHM2 (second series), stronger effect = lower value 0.998 | locus YLR085C, strain ARP6, stronger effect = lower value 1.08 | locus YLR262C, strain YPT6, stronger effect = lower value 1.03 | locus YML094W, strain GIM5, stronger effect = lower value 0.993 | locus YMR219W, strain ESC1, stronger effect = lower value 0.995 | [2] 1.02 | [3] 0.998 | locus YNL298W, strain CLA4 (second series), stronger effect = lower value 1.05 | locus YNL322C, strain KRE1, stronger effect = lower value 1 | locus YNR030W, strain Alg12, stronger effect = lower value 1.05 | locus YPL055C, strain LGE1, stronger effect = lower value 1 | locus YPL241C, strain CIN2, stronger effect = lower value 0.988 | locus YPR135W, strain CTF4, stronger effect = lower value 1.03
